“And” between values parts separate entries of the source, which are not always exact repeats. Identical values can stand only once. About 83,000 compounds went through this panel and 20% of them were active in at least one assay; those are over-represented in the sample as a whole.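 Cells were grown in 96-well plates and exposed to the test compound at a single concentration for 48 hours; results are reported as percent growth, with values below 10 considered active.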 The source made the active and inactive calls.
What was measured:
Test in all cases: NCI-60 one-dose screen, 48 h (100 = growth as untreated, 0 = no growth, -100 = all killed)
Settings in all cases: 10 µM unless noted
SR leukemia = test system: SR leukemia
RPMI-8226 leukemia = test system: RPMI-8226 leukemia
OVCAR-8 ovarian = test system: OVCAR-8 ovarian
OVCAR-5 ovarian = test system: OVCAR-5 ovarian
OVCAR-4 ovarian = test system: OVCAR-4 ovarian
SK-OV-3 ovarian = test system: SK-OV-3 ovarian
IGROV1 ovarian = test system: IGROV1 ovarian
OVCAR-3 ovarian = test system: OVCAR-3 ovarian
NCI/ADR-RES ovarian = test system: NCI/ADR-RES ovarian
HS 578T breast = test system: HS 578T breast

Measured: growth

Oc1cccnc1CN1CCOCC1
inactive: SR leukemia 103% | RPMI-8226 leukemia 104% and 96.7% | OVCAR-8 ovarian 93.5% and 95.3% | OVCAR-5 ovarian 112% and 92.8% | OVCAR-4 ovarian 94.9% | SK-OV-3 ovarian 101% and 105% | IGROV1 ovarian 106% and 109% | OVCAR-3 ovarian 118% and 110% | NCI/ADR-RES ovarian 106% and 94.6%

COc1cc([C@@H]2c3cc4c(cc3[C@H](O)[C@H]3COC(=O)[C@@H]23)OCO4)cc(OC)c1OC
25.8% (inactive) and -19.7% (active): RPMI-8226 leukemia
inactive: OVCAR-8 ovarian 11.5% and 18.9% | OVCAR-5 ovarian 24.3% and 30.4% | OVCAR-4 ovarian 34.2% and 35.6%
active: SR leukemia 6.02% and -8.59% | IGROV1 ovarian -2.37% and -41.6% | HS 578T breast -47.7% | NCI/ADR-RES ovarian 5.58% and -30.9%
33% (inactive) and 3.05% (active): SK-OV-3 ovarian

COc1cc(Cl)ccc1C
inactive: SR leukemia 71.2% | RPMI-8226 leukemia 105% | OVCAR-8 ovarian 87.5% | OVCAR-5 ovarian 71.1% | OVCAR-4 ovarian 76.4% | SK-OV-3 ovarian 93.2% | IGROV1 ovarian 72.3% | OVCAR-3 ovarian 111% | NCI/ADR-RES ovarian 97.4%

Nc1ccccc1SC1CC(=O)N(c2ccc(I)cc2)C1=O (stereo unspecified)
inactive: SR leukemia 68.6% | RPMI-8226 leukemia 85.1% | OVCAR-8 ovarian 87.8% | OVCAR-5 ovarian 90.3% | OVCAR-4 ovarian 93.8% | SK-OV-3 ovarian 95.5% | OVCAR-3 ovarian 87.1% | HS 578T breast 88.6% | NCI/ADR-RES ovarian 91.6%

CCOC(=O)c1ccc(C(=N)N)cc1
inactive: SR leukemia 103% | RPMI-8226 leukemia 89.7% | OVCAR-8 ovarian 105% | OVCAR-5 ovarian 120% | OVCAR-4 ovarian 107% | SK-OV-3 ovarian 108% | IGROV1 ovarian 107% | HS 578T breast 73.8% | NCI/ADR-RES ovarian 100%

CS(=O)(=O)OCC1NC(=O)C(COS(C)(=O)=O)NC1=O (stereo unspecified)
inactive: SR leukemia 104% and 125% | RPMI-8226 leukemia 82.7% and 90% | OVCAR-8 ovarian 87.5% and 107% | OVCAR-5 ovarian 106% and 124% | OVCAR-4 ovarian 79.8% and 87% | SK-OV-3 ovarian 107% and 120% | IGROV1 ovarian 63.4% and 57.5% | OVCAR-3 ovarian 122% and 94.8% | NCI/ADR-RES ovarian 103% and 97.8%

CCc1ccccc1-n1[nH]c(C)c(C=N)c1=O
inactive: SR leukemia 94.8% | RPMI-8226 leukemia 107% | OVCAR-8 ovarian 118% | OVCAR-5 ovarian 110% | OVCAR-4 ovarian 114% | SK-OV-3 ovarian 119% | IGROV1 ovarian 112% | HS 578T breast 99.2% | NCI/ADR-RES ovarian 106%

COc1ccc(/C=C/C(=O)O)cc1OC
inactive: SR leukemia 110% and 106% | RPMI-8226 leukemia 102% and 106% | OVCAR-8 ovarian 108% and 103% | OVCAR-5 ovarian 106% and 109% | OVCAR-4 ovarian 105% and 113% | SK-OV-3 ovarian 103% and 107% | IGROV1 ovarian 104% and 115% | HS 578T breast 103% and 102% | NCI/ADR-RES ovarian 108% and 105%

Nc1c(Cl)cc2c(c1Br)C(=O)c1ccccc1C2=O
inactive: SR leukemia 78.4% | RPMI-8226 leukemia 98.3% | OVCAR-8 ovarian 89.3% | OVCAR-5 ovarian 98.5% | OVCAR-4 ovarian 106% | SK-OV-3 ovarian 84% | IGROV1 ovarian 71.6% | OVCAR-3 ovarian 117% | NCI/ADR-RES ovarian 92.4%

CC1NC(C)c2ccc3ccccc3c2O1 (stereo unspecified)
inactive: SR leukemia 96.8% | RPMI-8226 leukemia 97.3% | OVCAR-8 ovarian 104% | OVCAR-5 ovarian 108% | OVCAR-4 ovarian 111% | SK-OV-3 ovarian 106% | IGROV1 ovarian 115% | HS 578T breast 108% | NCI/ADR-RES ovarian 105%

OCCCc1ccccc1
inactive: SR leukemia 132% | RPMI-8226 leukemia 117% | OVCAR-8 ovarian 104% | OVCAR-5 ovarian 97% | OVCAR-4 ovarian 112% | SK-OV-3 ovarian 97.6% | IGROV1 ovarian 82.4% | NCI/ADR-RES ovarian 108%

O=C(O)Cc1cc(=O)[nH]n(-c2ccccc2)c1=O
inactive: SR leukemia 88.9% | RPMI-8226 leukemia 117% | OVCAR-8 ovarian 90% | OVCAR-5 ovarian 100% | OVCAR-4 ovarian 103% | SK-OV-3 ovarian 98% | IGROV1 ovarian 115% | HS 578T breast 117% | NCI/ADR-RES ovarian 115%

CC(=O)/C(N=Nc1ccc(S(=O)(=O)c2ccc(N=N/C(C(C)=O)=C(/C)O)cc2)cc1)=C(\C)O
inactive: SR leukemia 101% | RPMI-8226 leukemia 86.7% | OVCAR-8 ovarian 102% | OVCAR-5 ovarian 110% | OVCAR-4 ovarian 107% | SK-OV-3 ovarian 112% | OVCAR-3 ovarian 105% | HS 578T breast 109% | NCI/ADR-RES ovarian 102%

O=[N+]([O-])c1ccc(N/N=C/C2CCCCCC2)c([N+](=O)[O-])c1
inactive: SR leukemia 82.9% | RPMI-8226 leukemia 90.3% | OVCAR-8 ovarian 102% | OVCAR-5 ovarian 99.1% | OVCAR-4 ovarian 98.5% | SK-OV-3 ovarian 102% | OVCAR-3 ovarian 99.8% | HS 578T breast 96.9% | NCI/ADR-RES ovarian 104%

CCOC(=O)C(N)Cc1cc(I)c(O)c(I)c1 (stereo unspecified)
inactive: SR leukemia 89.3% and 104% | RPMI-8226 leukemia 96.4% and 107% | OVCAR-8 ovarian 110% and 104% | OVCAR-5 ovarian 109% and 107% | OVCAR-4 ovarian 108% and 107% | SK-OV-3 ovarian 107% and 96.6% | IGROV1 ovarian 115% and 104% | HS 578T breast 107% | NCI/ADR-RES ovarian 98.8% and 101%

O=C1C=CC[C@H](/C=C/c2ccccc2)O1
-35.5% (active) and 15.7% (inactive): IGROV1 ovarian
132% (inactive) and 7.79% (active): SK-OV-3 ovarian
active: SR leukemia 5.19% | RPMI-8226 leukemia -34.8% | OVCAR-3 ovarian 1.02% and -41.3%
inactive: OVCAR-8 ovarian 21.2% and 14.4% | OVCAR-5 ovarian 57.6% and 54.9% | OVCAR-4 ovarian 36% and 33.6% | NCI/ADR-RES ovarian 34% and 28.9%

CC(=O)c1cccc(OC(=O)c2ccccc2)c1
inactive: SR leukemia 65.6% | RPMI-8226 leukemia 100% | OVCAR-8 ovarian 99% | OVCAR-5 ovarian 104% | OVCAR-4 ovarian 92.7% | SK-OV-3 ovarian 97.6% | IGROV1 ovarian 114% | OVCAR-3 ovarian 124% | NCI/ADR-RES ovarian 96%

COc1ccc(COC=O)cc1
inactive: SR leukemia 93.5% | RPMI-8226 leukemia 103% | OVCAR-8 ovarian 97.8% | OVCAR-5 ovarian 101% | OVCAR-4 ovarian 107% | SK-OV-3 ovarian 98.6% | IGROV1 ovarian 107% | HS 578T breast 104% | NCI/ADR-RES ovarian 102%

O=c1[nH]c(=O)n(C2OC(CO)C(O)C2O)cc1I (stereo unspecified)
inactive: SR leukemia 96.1% and 114% | RPMI-8226 leukemia 107% | OVCAR-8 ovarian 98.9% and 95.7% | OVCAR-5 ovarian 107% and 104% | OVCAR-4 ovarian 100% and 102% | SK-OV-3 ovarian 110% and 102% | IGROV1 ovarian 103% and 106% | HS 578T breast 108% and 98.3% | NCI/ADR-RES ovarian 109% and 97.4%

CCN(CC)Cc1cc2[nH]c3c4ccc(Cl)cc4ncc3c2cc1OC
active: SR leukemia -49.9% and -13.8% | RPMI-8226 leukemia -39.2%
33.3% (inactive) and -1.1% (active): OVCAR-4 ovarian
inactive: OVCAR-8 ovarian 83.2% and 80.6% | OVCAR-5 ovarian 98% and 98.6% | SK-OV-3 ovarian 83.8% and 105% | IGROV1 ovarian 293% and 63.1% | OVCAR-3 ovarian 87.5% | NCI/ADR-RES ovarian 78.1% and 102%

CCCCCc1cc[n+](CC(=O)c2ccccc2)cc1
inactive: SR leukemia 115% and 100% | RPMI-8226 leukemia 104% and 107% | OVCAR-8 ovarian 97.2% and 99.3% | OVCAR-5 ovarian 97.6% and 101% | OVCAR-4 ovarian 110% and 85.2% | SK-OV-3 ovarian 101% and 105% | IGROV1 ovarian 91.6% and 108% | HS 578T breast 106% | NCI/ADR-RES ovarian 98.6% and 103%

N#CC(=S)Nc1ccc(Cl)c(Cl)c1
inactive: RPMI-8226 leukemia 19.7% | OVCAR-8 ovarian 10.1% | OVCAR-5 ovarian 11% | OVCAR-4 ovarian 22.6% | IGROV1 ovarian 19.5%
active: SR leukemia 9.44% | SK-OV-3 ovarian 7.19% | HS 578T breast -7.34% | NCI/ADR-RES ovarian 7.44%

COc1ccc(/C=N/NC(N)=S)cc1
inactive: SR leukemia 107% | RPMI-8226 leukemia 88.9% | OVCAR-8 ovarian 100% | OVCAR-5 ovarian 93.7% | OVCAR-4 ovarian 89.8% | SK-OV-3 ovarian 106% | IGROV1 ovarian 76.9% | HS 578T breast 101% | NCI/ADR-RES ovarian 96.7%

— PubChem BioAssay (NCI)
